Among the data in article PMC5700166 are binding signal values, retold here.

The target in assay [1] is T1, GST-Nv-NF-kB (Ser allele) (Nematostella vectensis, UniProt A7UNT2 2-411).
T1 sequence: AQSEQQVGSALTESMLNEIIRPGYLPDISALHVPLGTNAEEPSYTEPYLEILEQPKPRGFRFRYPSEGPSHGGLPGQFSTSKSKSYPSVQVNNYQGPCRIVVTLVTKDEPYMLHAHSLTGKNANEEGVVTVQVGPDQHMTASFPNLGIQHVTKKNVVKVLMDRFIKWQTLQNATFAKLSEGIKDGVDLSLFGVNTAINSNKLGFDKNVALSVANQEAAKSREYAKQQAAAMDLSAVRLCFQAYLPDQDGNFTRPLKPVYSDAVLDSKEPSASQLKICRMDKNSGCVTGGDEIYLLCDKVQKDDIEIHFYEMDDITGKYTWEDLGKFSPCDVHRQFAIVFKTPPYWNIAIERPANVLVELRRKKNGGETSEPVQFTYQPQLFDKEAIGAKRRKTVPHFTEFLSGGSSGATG
In words: protein-binding microarray (PBM); PBM: ~300 nM protein, 6 mM HEPES pH 7.8, 80 mM KCl, 0.5 mM EDTA, 0.5 mM EGTA, 6% glycerol, 35 ng/ul poly-dIdC, 1% milk, 1 h, room temperature; Ap Aiptasia and Nv Nematostella (sea anemones) / Co Capsaspora / Aq Amphimedon (sponge) / Dm Drosophila / Hu human; RHD is the Rel homology domain; high values mean tight binding. As to conditions: dsDNA, one strand shown.

The next assay addresses GST-Hu-p50 (Homo sapiens, UniProt P19838 7-356). The assay is described as above. As to conditions: dsDNA, one strand shown.

Chain of GST-Hu-p50 (P19838 7-356): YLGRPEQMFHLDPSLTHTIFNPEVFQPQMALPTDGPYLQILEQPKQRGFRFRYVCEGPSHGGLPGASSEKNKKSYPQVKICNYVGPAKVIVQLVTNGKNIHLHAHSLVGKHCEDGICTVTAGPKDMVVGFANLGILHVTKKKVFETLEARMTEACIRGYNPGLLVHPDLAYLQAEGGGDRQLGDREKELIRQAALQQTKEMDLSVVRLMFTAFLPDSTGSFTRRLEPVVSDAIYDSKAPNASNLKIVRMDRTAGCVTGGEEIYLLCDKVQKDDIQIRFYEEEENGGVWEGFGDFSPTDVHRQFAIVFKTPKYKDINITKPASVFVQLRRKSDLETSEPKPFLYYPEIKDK

With “CCGATTAACATCAGTCCCGCACTTGATGTTAATCGGGTCTTGATTCGCTTGACGCTGCTG”, the binding signal in assay [1] is 1.03 z-score; with GST-Hu-p50, 1.18 z-score.

In the case of “CCGATTAACATCAAAAATTGCCCTGATGTTAATCGGGTCTTGATTCGCTTGACGCTGCTG”, the binding signal in assay [1] was 2.01 z-score; with GST-Hu-p50, 2.11 z-score.

In the case of “CCGATTAACATCAGGGATTTTGATGATGTTAATCGGGTCTTGATTCGCTTGACGCTGCTG”, the binding signal in assay [1] was found to be 2.92 z-score; with GST-Hu-p50, 2.85 z-score.

In the case of “CCGATTAACATCAGGAATGTACCTGATGTTAATCGGGTCTTGATTCGCTTGACGCTGCTG”, the binding signal turned out to be 3.2 z-score in assay [1] and 2.14 z-score with GST-Hu-p50.

“CCGATTAACATCAAGCAACCCCCTGATGTTAATCGGGTCTTGATTCGCTTGACGCTGCTG”: the values for the binding signal (in assay [1]; with GST-Hu-p50) were 3.95 z-score and 4.45 z-score, respectively.

“CCGATTAACATCAGGGGTGGGAATGATGTTAATCGGGTCTTGATTCGCTTGACGCTGCTG”: the binding signal in assay [1] came out at 1.67 z-score; with GST-Hu-p50, 1.53 z-score.

Consider “CCGATTAACATCAGGGGTATAACTGATGTTAATCGGGTCTTGATTCGCTTGACGCTGCTG”, for which the binding signal came to 1.03 z-score in assay [1] and 1.68 z-score in the assay with GST-Hu-p50.

In the case of “CCGATTAACATCACGGCTTTCCCTGATGTTAATCGGGTCTTGATTCGCTTGACGCTGCTG”, the values for the binding signal (in assay [1]; with GST-Hu-p50) were 3.48 z-score and 2.19 z-score, respectively.

With “CCGATTAACATCAAAGTGTCCCCTGATGTTAATCGGGTCTTGATTCGCTTGACGCTGCTG”, the binding signal in assay [1] was 4.51 z-score; in the assay with GST-Hu-p50 it was 3.85 z-score.

As to “CCGATTAACATCAGGGATTTTCATGATGTTAATCGGGTCTTGATTCGCTTGACGCTGCTG”, the binding signal in assay [1] stood at 4.23 z-score; with GST-Hu-p50, 4.44 z-score.

For the sequence “CCGATTAACATCAAATATTCCCATGATGTTAATCGGGTCTTGATTCGCTTGACGCTGCTG”, the binding signal in assay [1] was determined as 4.14 z-score; in the assay with GST-Hu-p50, 2.88 z-score.

For “CCGATTAACATCAGGGGAGTAAATGATGTTAATCGGGTCTTGATTCGCTTGACGCTGCTG”, the binding signal in assay [1] worked out at 3.92 z-score; with GST-Hu-p50, 2.72 z-score.

“CCGATTAACATCAGGGAGATTTATGATGTTAATCGGGTCTTGATTCGCTTGACGCTGCTG”: the binding signal in assay [1] is 4.27 z-score; in the assay with GST-Hu-p50, 4.86 z-score.

In the case of “CCGATTAACATCAAAAAAATTTCTGATGTTAATCGGGTCTTGATTCGCTTGACGCTGCTG”, the figures for the binding signal (in assay [1]; with GST-Hu-p50) were 1.35 z-score and 1.66 z-score, respectively.

In the case of “CCGATTAACATCAGGATAATCCCTGATGTTAATCGGGTCTTGATTCGCTTGACGCTGCTG”, the binding signal in assay [1] amounted to 1.62 z-score; in the assay with GST-Hu-p50, 2.15 z-score.

As to “CCGATTAACATCAGGGGGATGGATGATGTTAATCGGGTCTTGATTCGCTTGACGCTGCTG”, the binding signal was found to be 4.26 z-score in assay [1] and 3.69 z-score in the assay with GST-Hu-p50.

Turning to “CCGATTAACATCATCCGGGAAAATGATGTTAATCGGGTCTTGATTCGCTTGACGCTGCTG”, the binding signal in assay [1] came to 5.1 z-score; with GST-Hu-p50, 2.14 z-score.

As to “CCGATTAACATCAAATTCCCTCGTGATGTTAATCGGGTCTTGATTCGCTTGACGCTGCTG”, the values for the binding signal (in assay [1]; with GST-Hu-p50) were 4.74 z-score and 3.62 z-score, respectively.

On to “CCGATTAACATCATTATGGGAAATGATGTTAATCGGGTCTTGATTCGCTTGACGCTGCTG”, for which the binding signal in assay [1] is 2.21 z-score; with GST-Hu-p50 it was 2.18 z-score.

Consider “CCGATTAACATCAGGGATACCCCTGATGTTAATCGGGTCTTGATTCGCTTGACGCTGCTG”, for which the binding signal in assay [1] was 2.97 z-score; in the assay with GST-Hu-p50, 4.12 z-score.

For the sequence “CCGATTAACATCAGGAAACTACCTGATGTTAATCGGGTCTTGATTCGCTTGACGCTGCTG”, the binding signal worked out at 3.83 z-score in assay [1] and 3.87 z-score in the assay with GST-Hu-p50.

Consider “CCGATTAACATCAAAAAAACCCATGATGTTAATCGGGTCTTGATTCGCTTGACGCTGCTG”, for which the binding signal turned out to be 4.6 z-score in assay [1] and 4.37 z-score in the assay with GST-Hu-p50.

With “CCGATTAACATCAAAAATTTTCCTGATGTTAATCGGGTCTTGATTCGCTTGACGCTGCTG”, the binding signal in assay [1] stood at 1.32 z-score; in the assay with GST-Hu-p50, 2.23 z-score.

On to “CCGATTAACATCAGGGGCTACCCTGATGTTAATCGGGTCTTGATTCGCTTGACGCTGCTG”, for which the binding signal was 2.1 z-score in assay [1] and 3.35 z-score with GST-Hu-p50.

As for “CCGATTAACATCATGTTGGGAAATGATGTTAATCGGGTCTTGATTCGCTTGACGCTGCTG”, the binding signal in assay [1] was 2.11 z-score; with GST-Hu-p50, 1.47 z-score.

Take “CCGATTAACATCAAGGGAATCCCTGATGTTAATCGGGTCTTGATTCGCTTGACGCTGCTG”: the binding signal is 5.4 z-score in assay [1] and 4.17 z-score with GST-Hu-p50.

For “CCGATTAACATCAATGTCCCCCCTGATGTTAATCGGGTCTTGATTCGCTTGACGCTGCTG”, the binding signal in assay [1] turned out to be 4.42 z-score; with GST-Hu-p50, 3.89 z-score.

In the case of “CCGATTAACATCAGATTTCCCACTGATGTTAATCGGGTCTTGATTCGCTTGACGCTGCTG”, the figures for the binding signal (in assay [1]; in the assay with GST-Hu-p50) were 3.83 z-score and 2.99 z-score, respectively.

In the case of “CCGATTAACATCAGGAGTTTACCTGATGTTAATCGGGTCTTGATTCGCTTGACGCTGCTG”, the binding signal amounted to 2.03 z-score in assay [1] and 1.4 z-score with GST-Hu-p50.

As for “CCGATTAACATCAACCCCCGGCTTGATGTTAATCGGGTCTTGATTCGCTTGACGCTGCTG”, the figures for the binding signal (in assay [1]; with GST-Hu-p50) were 2.23 z-score and 3.29 z-score, respectively.

With “CCGATTAACATCAAACCCCCCCGTGATGTTAATCGGGTCTTGATTCGCTTGACGCTGCTG”, the binding signal in assay [1] was 4.7 z-score; in the assay with GST-Hu-p50 it was 5.27 z-score.

In the case of “CCGATTAACATCAGGGGGTTACATGATGTTAATCGGGTCTTGATTCGCTTGACGCTGCTG”, the figures for the binding signal (in assay [1]; in the assay with GST-Hu-p50) were 4.94 z-score and 5.16 z-score, respectively.

Take “CCGATTAACATCAGATTCTCCCCTGATGTTAATCGGGTCTTGATTCGCTTGACGCTGCTG”: the binding signal in assay [1] came to 6.01 z-score; with GST-Hu-p50 it was 4.4 z-score.

“CCGATTAACATCAGGGAATCTCATGATGTTAATCGGGTCTTGATTCGCTTGACGCTGCTG”: the binding signal came to 3.31 z-score in assay [1] and 2.5 z-score with GST-Hu-p50.

As to “CCGATTAACATCAGCTTGGGAAATGATGTTAATCGGGTCTTGATTCGCTTGACGCTGCTG”, the binding signal amounted to 1.58 z-score in assay [1] and 1.1 z-score with GST-Hu-p50.
